Where “and” joins values, the source holds several entries; their conditions need not be identical. Equal entries are not always repeated. Results filed as inconclusive are left out. Where a call stands in place of a potency, no number is given. The source holds several records for some structures; these can differ, active in one and inactive in another. Calls of active or inactive are those of the source. Calls follow the shape of the dose curve; as a rule, active = well fitted curve in the direction sought with a large enough effect; inconclusive = small, poorly fitted or top-dose-only effect, or another doubt; inactive = no such curve, though single readings can be large; an effect the other way counts as inactive or inconclusive.
How the values were obtained:
[1] = Primary qHTS for inhibitors of nuclear receptor binding SET domain protein 2 (NSD2) in an isogenic RCH-ACV NSD2 p.E1099K mutant (9B) (AID 1645876)
[2] = Primary qHTS for inhibitors of nuclear receptor binding SET domain protein 2 (NSD2) in an RCH-ACV wild type WT cells (2C) (AID 1645877)
Also: nearly all actives have a fitted effect of over 70% in size.
Potency is read from the fitted curve at half-maximal effect.

SMILES	Potency [1]	Potency [2]	activity change, negative = viability loss [1]	activity change, negative = cell killing [2]
CN1C(=O)c2ccccc2-n2c(nc3ccccc3c2=O)[C@@]12O[C@H]2c1ccccc1	inactive	inactive		
CC(=O)N[C@H]1[C@H](O[C@H]2CC[C@@]3(C)C(CC[C@]4(C)C3CC=C3C5CC(C)(C)CC[C@]5(C(=O)O)[C@H](O[C@@H]5O[C@H](CO)[C@@H](O)[C@H](O)[C@H]5O)C[C@]34C)C2(C)C)O[C@H](CO[C@@H]2OC[C@H](O)[C@H](O)[C@H]2O[C@@H]2OC[C@@H](O)[C@H](O)[C@H]2O)[C@@H](O)[C@@H]1O (some centres not stated)			-9.03% [at 9.23 µM] (inactive)	-14.8% [at 9.23 µM] (inactive)
COC1(CC(C)C)NC(=O)C(O)(Cc2ccccc2)NC1=O (configuration not stated)	inactive	inactive		
Nc1ccn([C@@H]2C(F)=C(CO)[C@@H](O)[C@H]2O)c(=O)n1	372 nM (active)	332 nM (active)		
C[C@]12CCC[C@](C)(C(=O)O)C1CCC13C=C(CO)C(CCC12)C3 (some centres not stated)	inactive	inactive		
CC1CCC2C(C(=O)O)=CC3C(O)C(C)(C)CC123 (configuration not stated)	inactive	inactive		
CC(C)=CCC[C@](C)(O[C@@H]1O[C@H](CO[C@@H]2OC[C@@H](O)[C@H](O)[C@H]2O)[C@@H](O)[C@H](O)[C@H]1O)[C@H]1CC[C@]2(C)[C@@H]1[C@H](O)C[C@@H]1[C@@]3(C)CC[C@H](O[C@@H]4O[C@H](CO)[C@@H](O)[C@H](O)[C@H]4O[C@@H]4O[C@H](CO)[C@@H](O)[C@H](O)[C@H]4O)C(C)(C)[C@@H]3CC[C@]12C	inactive	inactive		
CC(c1c[nH]c2ccccc12)C(O)C(=O)O (configuration not stated)	inactive	inactive		
CC[C@H]1OC(=O)[C@H](C)[C@@H](OC2C[C@@](C)(OC)[C@@H](O)[C@H](C)O2)[C@H](C)[C@@H](OC2O[C@H](C)C[C@H](NC)[C@H]2O)[C@](C)(O)C[C@@H](C)CN(C)[C@H](C)[C@@H](O)[C@]1(C)O (some centres not stated)	inactive	inactive		
NC1CCC(N[C@@H]2C[C@H]2c2ccccc2)CC1 (some centres not stated)	inactive	inactive and 26.3 µM (active)		
C[C@@H]1O[C@@H](O[C@H]2[C@H](O)[C@@H](O)[C@H](OC[C@H]3O[C@@H](OC(=O)[C@]45CCC(C)(C)C[C@H]4C4=CCC6[C@@]7(C)C[C@H](O)[C@H](O[C@@H]8O[C@H](CO)[C@@H](O)[C@H](O)[C@H]8O)[C@@](C)(C(=O)O)C7CC[C@@]6(C)[C@]4(C)CC5)[C@H](O[C@@H]4O[C@H](CO)[C@@H](O)[C@H](O)[C@H]4O)[C@@H](O)[C@@H]3O)O[C@@H]2CO)[C@H](O)[C@H](O)[C@H]1O (some centres not stated)			-12.2% [at 9.23 µM] (inactive)	-0.13% [at 9.23 µM] (inactive)
c1ccc(Cc2ncc3c(n2)CCNCC3)cc1	inactive	inactive		
C=CC(C)(O)CC/C=C(\C)C(=O)OC1CC2(C(=O)O)CCC3(C)C(=CCC4C5(C)CCC(OC6OC(COC7OCC(O)C(O)C7O)C(O)C(OC7OCC(O)C(O)C7O)C6OC6OC(CO)C(O)C(O)C6OC6OCC(O)C(O)C6O)C(C)(C)C5CCC43C)C2CC1(C)C (configuration not stated)			-9.57% [at 9.23 µM] (inactive)	-5.78% [at 9.23 µM] (inactive)
COc1ncc(-c2ccc3c(Nc4cc(Oc5cc(F)cc(F)c5)cc(C(=O)O)c4)c(S(=O)(=O)NC4CC4)cnc3c2)c(OC)n1	inactive	inactive		
CC1(C)CCC[C@@]2(C)[C@H]1[C@H](O)C=C1COC(=O)[C@@]12O	inactive	inactive		
Cc1cc(O)c(C(C)C)cc1O[C@@H]1O[C@H](CO)[C@@H](O)[C@H](O)[C@H]1O	inactive	inactive		
CCC(C)/C=C(C)/C=C/C1=CC2=C(Cl)C(=O)C(C)(OC(C)=O)C(=O)C2=CN1CCCC(=O)O (configuration not stated)	inactive	inactive		
C/C(=C/CCC(CO)C1CCC2(C)C3CCC4C(C)(C)C(OC5OC(CO)C(O)C(O)C5O)CC(O)C45CC35CCC12C)COC1OC(CO)C(O)C(O)C1O (configuration not stated)	inactive	inactive		

SMILES	Potency [1]	Potency [2]	activity change, negative = viability loss [1]	activity change, negative = cell killing [2]
C[C@@H]1O[C@@H](O[C@H]2[C@H](O[C@H]3CC[C@@]4(C)C(CC[C@]5(C)C4CC=C4C6CC(C)(C)CC[C@]6(C(=O)O[C@@H]6O[C@H](CO[C@@H]7O[C@H](CO)[C@@H](O[C@@H]8O[C@@H](C)[C@H](O)[C@@H](O)[C@H]8O)[C@H](O)[C@H]7O)[C@@H](O)[C@H](O)[C@H]6O)CC[C@]45C)[C@]3(C)CO)OC[C@H](O)[C@@H]2O)[C@H](O)[C@H](O)[C@H]1O (some centres not stated)			-5.7% [at 9.23 µM] (inactive)	-6.93% [at 9.23 µM] (inactive)
CC(=O)c1c(O)cc2cccc3c2c1CC(C)(O)O3 (configuration not stated)	inactive	inactive		
C=CC1(C)CC(O)C2(CCC3C(C)(C(=O)O)CCCC3(C)C2=O)C1 (configuration not stated)	inactive	inactive		
CC(C)CC(=O)O[C@@H]1OC=C(CO[C@@H]2O[C@H](CO[C@@H]3O[C@H](CO)[C@@H](O)[C@H](O)[C@H]3O)[C@@H](O)[C@H](O)[C@H]2O)[C@H]2C[C@H](O)[C@@H](CO)[C@@H]12	inactive	inactive		
COC1=Cc2c(nc3n(c2=O)C(C)C(=O)NC3(O)C(C)C)OC=C1 (configuration not stated)	inactive	inactive		
O=C(/C=C/c1ccc(O)cc1)OCC1=C[C@@H](O)[C@@H]2C=CO[C@@H](O[C@@H]3O[C@H](CO)[C@@H](O)[C@H](O)[C@H]3O)[C@H]12	inactive	inactive		
COc1cc([C@@H]2Oc3c(OC)cc(CCCO)cc3[C@@H]2CO[C@@H]2O[C@H](CO)[C@@H](O)[C@H](O)[C@H]2O)ccc1O	inactive	inactive		
CC1(C)CC[C@]2(C(=O)O)CC[C@]3(C)C(=CCC4[C@@]5(C)C[C@@H](O)[C@H](O)C(C)(C)C5CC[C@]43C)[C@@H]2[C@@H]1O (some centres not stated)	inactive	inactive		
CC(=O)NC(CCC(=O)O)C(=O)NCCc1ccc(O)cc1 (configuration not stated)	inactive	inactive		
C/C=C/C=C/C(CC(=O)O)Nc1ccc(C=O)cc1 (configuration not stated)	inactive	inactive		
C=C[C@H]1[C@H](O[C@@H]2O[C@H](CO[C@@H]3OC[C@](O)(CO)[C@H]3O)[C@@H](O)[C@H](O)[C@H]2O)OC=C2C(=O)OCC[C@H]21	inactive	inactive		
CC1NC(=O)C(Cc2c[nH]c3ccccc23)NC1=O (configuration not stated)	inactive	inactive		
COc1cc(C(=O)OC[C@H]2O[C@H](O[C@@]3(CO)O[C@@H](CO)[C@H](O)[C@H]3O)[C@H](O)[C@@H](O)[C@@H]2O)ccc1O	inactive	inactive		
CCOC(=O)[C@H](CCc1ccccc1)N[C@@H](C)C(=O)N1C2CCCCC2C[C@H]1C(=O)O (some centres not stated)	inactive	inactive		
C[C@@H](OC(=O)/C=C/c1ccc(O)cc1)C1=C[C@]2(C=C[C@@H]3C(C(=O)O)=CO[C@@H](O[C@@H]4O[C@H](CO[C@@H]5O[C@H](CO)[C@@H](O)[C@H](O)[C@H]5O)[C@@H](O)[C@H](O)[C@H]4O)[C@@H]32)OC1=O	inactive	inactive		
C=C1CC2C3(C)C(OC(C)=O)CC(=O)OC(C)(C)C3C(O)C(OC(C)=O)C2(C)C2C(=O)OC(C)C(=O)C12C (configuration not stated)	inactive	inactive		
CC(C)=CCCC1(C)Oc2cc3c(c4c2C2C(O4)C(C)(O)CCC21)CN(C(CCC(=O)O)C(=O)O)C3=O (configuration not stated)	inactive	inactive		
CC(C)=CCC/C(C)=C/CC/C(C)=C/CC[C@]1(C)CCc2cc(O)cc(C)c2O1	inactive	inactive		
